Molecular target: RUNX1 (UniProt Q01196)
Test: RUNX1 binding intensity (PBM fluorescence), RUNX1 alone (arbitrary fluorescence units); higher = stronger binding
Settings: RUNX1 concentration 2 nM; ETS1 concentration 0 nM
Procedure: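 Cooperative gcPBM on 36-bp genomic probes with neighbouring ETS1 and RUNX1 sites. Recombinant human RUNX1 (2 nM) was incubated alone or with ETS1 (25 nM) and detected with anti-RUNX1 antibody plus Alexa488 secondary. Values are medians over 4 replicate spots; the RUNX1+ETS1 data were normalised to the RUNX1-only data. The probes sit in constant array flanks that are not printed.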
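Throughout, for RUNX1 binding intensity (PBM fluorescence), RUNX1 alone: Full-length recombinant human RUNX1 bound to double-stranded 36-bp genomic probes on a high-density microarray, scored as Alexa488 fluorescence per spot via anti-RUNX1 antibody, median of four replicate spots.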

Chain of RUNX1 (Q01196 whole entry): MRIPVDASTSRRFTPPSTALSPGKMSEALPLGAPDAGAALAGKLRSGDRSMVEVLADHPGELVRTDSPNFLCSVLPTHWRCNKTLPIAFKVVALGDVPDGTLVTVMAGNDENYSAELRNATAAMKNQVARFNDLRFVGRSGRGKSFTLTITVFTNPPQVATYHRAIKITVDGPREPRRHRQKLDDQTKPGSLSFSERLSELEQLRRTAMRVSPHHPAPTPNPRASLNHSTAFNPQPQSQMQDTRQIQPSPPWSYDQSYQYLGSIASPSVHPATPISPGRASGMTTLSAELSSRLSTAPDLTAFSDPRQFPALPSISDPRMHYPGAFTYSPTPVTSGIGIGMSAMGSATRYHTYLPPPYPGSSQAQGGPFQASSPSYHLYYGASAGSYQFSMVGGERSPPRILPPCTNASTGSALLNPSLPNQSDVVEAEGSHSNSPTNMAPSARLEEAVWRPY

Row | Sequence | RUNX1 binding intensity
1 | AGGAAACCACAAGTTATTCCCTGCAAAGGTCTTGAT | 3320
2 | CGGCTAGGAAATAAAGAGCCTTCTCTCCGCGGTAGG | 2270
3 | TTTGTTGTTCCGGGTGCGAGGCGGCCGCAGCTTCCA | 1090
4 | GCCGCCGTTTCCTGATTGGTTGTGGGTGGCTACCTC | 834
5 | CTTAGGACTTCCCGTAGATGGTGGTCTGTGCTAAGG | 706
6 | GTGCCTTTTCATGTGGGATGTGGCTTCAAGGAGACC | 911
7 | CTTTCTGGTTTCCTTCCTTTTTGGTTTTGGTTTCAT | 1630
8 | TAGGCGGAAAGCCCGCTAGCCTAAACCACAGAGGGT | 896
9 | CCCAGCCGAGGGAGGAAGCCTGCGGTCACTGCCATC | 1640
10 | AGGTTCGTGGCAGGAAAGTTTGTGGCAGCAAAGCCT | 1190
11 | CCGGGAAACACGGGAGAGCGACCGAAACCGCAATCA | 3650
12 | AACTCCTGGCCGGAACGGCACAGACCGCACTCCCGC | 938

Molecular target: RUNX1 (UniProt Q01196)
Test: TF binding intensity (PBM fluorescence), negative control probe (arbitrary fluorescence units); higher = stronger binding
Settings: not given
Procedure: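 gcPBM negative-control 36-bp genomic probes lacking TF binding sites. Each was incubated with recombinant human ETS1 or RUNX1 alone and detected by antibody fluorescence. Values are medians over replicate spots (4 spots for the ETS1-RUNX1 arrays, 3 for the ETS1-ETS1 array). The probes sit in constant array flanks that are not printed.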

Row | Sequence | TF binding intensity
13 | TGAAAAAGGGGAGGGCGGAAGTGACGAGCCGTAGCC (protein concentration 2 nM) | 891
14 | GGTGTCAAAGCCGAGCGGAAGCGGGGCTGGAATTGG (protein concentration 2 nM) | 891
15 | ATTCCATTCCAATCCTTTCCGCTCGGCTAAATTCCT (protein concentration 2 nM) | 1450
16 | ACAGTTGCTCCGTCTCTTCCTGTGTCTGGCTTTATT (protein concentration 2 nM) | 876
17 | TCGGCGGCGGAGCACCGGAAGTTCTGCAGCACTGGC (protein concentration 2 nM) | 880
18 | TCTCCGCGCATTTTATTTCCGGTTCTGAGGACGCCG (protein concentration 2 nM) | 1040
19 | CAGGCTCGACACGGGCGGAACAAACGGGCTCCACTA (protein concentration 2 nM) | 769
20 | GCGTACACCTGCCGCCGGAAGAAGAGCGACGGTCGC (protein concentration 2 nM) | 909
21 | ATTTCTGTGCAGTCACTTCCTCTTCTTAGGTCATAG (protein concentration 2 nM) | 1010
22 | GTCCCGCCTTCTCCGCTTCCGCCACCTCCTACTTAG (protein concentration 2 nM) | 1160
23 | CGAGCTTAGAAGGCGCTTCCGATGGGCGGAGTTTAG (protein concentration 2 nM) | 742
24 | GGTCCCAGGAGAGGGGTTCCGGGGTGAAAGAGTGAG (protein concentration 2 nM) | 1060
25 | TCTCGCCCCTCATCCCGGAAAGGAAGACTCTGAATG (protein concentration 2 nM) | 891
26 | TCCAGGGCCACCCCATTTCCTGCCCTCAGCACTTCG (protein concentration 2 nM) | 929
27 | TAACTCTTTGCTATCCTTCCGCTGAGCTTCATCTTC (protein concentration 2 nM) | 963
28 | TTGCCCGTCACTTGAGTTCCGCCTCCTCTGCTCCTC (protein concentration 2 nM) | 922
29 | CTCACCAGTCACCCCAGGAAACTCTGCCCCTTTACA (protein concentration 2 nM) | 950
30 | ATGTGTGTGTTTTTCCTTCCGGTTGCTGTGAGGTGA (protein concentration 2 nM) | 919
31 | GCACACAAGGCAGTGTTTCCGGGACAGAGGGTGGGC (protein concentration 2 nM) | 937
32 | CTCAGCGGCCGAACCCGGAAGTTCGGGGCCGAGTTC (protein concentration 2 nM) | 901
33 | GAAAAACAGACAGACAGGAAGAGAGAGAGACAGACA (protein concentration 2 nM) | 903
34 | CCTTTGAAAGAAAAAAGGAAGTGTTTGGACGACAGC (protein concentration 2 nM) | 1150
35 | CGTCGCCCGGTCCCGGTTCCGGTCCGCGCTCCGGTC (protein concentration 2 nM) | 910
36 | CTCACACCCAGTCCCAGGAAGCGAGCCCCACGTCGC (protein concentration 2 nM) | 894
37 | TCTGGACGATGCAGTTTTCCGGTATACGCGACGCTA (protein concentration 2 nM) | 727
38 | GAAGGGGTTTCAGGACGGAAGCAAACACATATTCAA (protein concentration 2 nM) | 912
39 | ACGGCAAGTAAAGTGTTTCCGGCTCAGGTGTCATGG (protein concentration 2 nM) | 852
40 | ACGCTGCGCATGCGCCGGAAGTTGCAGCCGTGAAGC (protein concentration 2 nM) | 811

— the supplement of paper PMC10681739
